# Measurements as given in PMC11006913.
# Key:
# Experiment in all cases: PBM; 200 nM protein, PBS
# Conditions in all cases: dsDNA, one strand shown
# HOXB9 [1] = target: HOXB9 (Homo sapiens, UniProt P17482 171-250, T197M)
# HOXC9 [2] = target: HOXC9 (Homo sapiens, UniProt P31274 178-260, K195R)
# HOXC10 [3] = target: HOXC10 (Homo sapiens, UniProt Q9NYD6 254-340)
# ALX4 [4] = target: ALX4 (Homo sapiens, UniProt Q9H161 200-286, Q225E)
# HOXB9 [5] = target: HOXB9 (Homo sapiens, UniProt P17482 171-250)
# Chain of HOXB9 (Homo sapiens, UniProt P17482 171-250) (P17482 171-250): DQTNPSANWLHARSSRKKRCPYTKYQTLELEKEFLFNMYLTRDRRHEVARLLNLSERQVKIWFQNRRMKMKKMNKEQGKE
# HOXC9 [6] = target: HOXC9 (Homo sapiens, UniProt P31274 178-260)
# Chain of HOXC9 (Homo sapiens, UniProt P31274 178-260) (P31274 178-260): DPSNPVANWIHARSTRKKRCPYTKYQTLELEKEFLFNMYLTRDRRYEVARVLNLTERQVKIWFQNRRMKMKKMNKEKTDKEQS
# HOXD13 [7] = target: HOXD13 (Homo sapiens, UniProt P35453 263-343, T313R)
# Chain of HOXD13 (Homo sapiens, UniProt P35453 263-343, T313R) (P35453 263-343 T313R): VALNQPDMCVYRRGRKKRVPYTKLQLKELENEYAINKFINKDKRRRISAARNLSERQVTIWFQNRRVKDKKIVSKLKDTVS
# HOXC9 [8] = target: HOXC9 (Homo sapiens, UniProt P31274 178-260, R193K)
# Chain of HOXC9 (Homo sapiens, UniProt P31274 178-260, R193K) (P31274 178-260 R193K): as the sequence (P31274 178-260) above, with R16K counted along it
# HOXD13 [9] = target: HOXD13 (Homo sapiens, UniProt P35453 263-343)
# Chain of HOXD13 (Homo sapiens, UniProt P35453 263-343) (P35453 263-343): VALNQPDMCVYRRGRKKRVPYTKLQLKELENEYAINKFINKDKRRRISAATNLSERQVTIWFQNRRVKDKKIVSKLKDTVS
# HOXC10 [10] = target: HOXC10 (Homo sapiens, UniProt Q9NYD6 254-340, K271E)
# Chain of HOXC10 (Homo sapiens, UniProt Q9NYD6 254-340, K271E) (Q9NYD6 254-340 K271E): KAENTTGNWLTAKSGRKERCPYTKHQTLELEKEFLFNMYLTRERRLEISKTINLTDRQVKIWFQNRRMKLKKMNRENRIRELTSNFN
# HOXD13 [11] = target: HOXD13 (Homo sapiens, UniProt P35453 263-343, T313A)
# Chain of HOXD13 (Homo sapiens, UniProt P35453 263-343, T313A) (P35453 263-343 T313A): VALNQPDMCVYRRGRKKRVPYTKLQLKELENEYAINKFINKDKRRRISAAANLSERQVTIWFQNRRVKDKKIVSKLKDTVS
# HOXB9 [12] = target: HOXB9 (Homo sapiens, UniProt P17482 171-250, R186Q)
# Chain of HOXB9 (Homo sapiens, UniProt P17482 171-250, R186Q) (P17482 171-250 R186Q): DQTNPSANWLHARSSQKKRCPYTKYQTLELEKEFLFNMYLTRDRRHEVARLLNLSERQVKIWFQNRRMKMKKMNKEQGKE
# HOXC9 [13] = target: HOXC9 (Homo sapiens, UniProt P31274 178-260, R222W)
# Chain of HOXC9 (Homo sapiens, UniProt P31274 178-260, R222W) (P31274 178-260 R222W): as the sequence (P31274 178-260) above, with R45W counted along it
# ALX4 [14] = target: ALX4 (Homo sapiens, UniProt Q9H161 200-286)
# Chain of ALX4 (Homo sapiens, UniProt Q9H161 200-286) (Q9H161 200-286): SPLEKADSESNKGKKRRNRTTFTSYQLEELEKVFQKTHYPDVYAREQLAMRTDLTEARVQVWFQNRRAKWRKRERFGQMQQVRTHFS
# MSX2 [15] = target: MSX2 (Homo sapiens, UniProt P35548 130-214)
# Chain of MSX2 (Homo sapiens, UniProt P35548 130-214) (P35548 130-214): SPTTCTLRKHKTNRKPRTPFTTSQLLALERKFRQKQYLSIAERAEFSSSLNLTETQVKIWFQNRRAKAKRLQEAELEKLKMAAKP
# MSX2 [16] = target: MSX2 (Homo sapiens, UniProt P35548 130-214, F161Y)
# Chain of MSX2 (Homo sapiens, UniProt P35548 130-214, F161Y) (P35548 130-214 F161Y): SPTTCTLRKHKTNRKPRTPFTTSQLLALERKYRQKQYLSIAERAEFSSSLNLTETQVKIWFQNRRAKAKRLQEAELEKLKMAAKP
# HOXB6 = HOXB6 (Homo sapiens, UniProt P17509 132-218, K202E)
# Chain of HOXB6 (P17509 132-218 K202E): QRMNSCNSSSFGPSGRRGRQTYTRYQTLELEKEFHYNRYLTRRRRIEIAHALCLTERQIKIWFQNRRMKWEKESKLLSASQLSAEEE
# ALX3 = ALX3 (Homo sapiens, UniProt O95076 139-225, N203Q)
# Chain of ALX3 (O95076 139-225 N203Q): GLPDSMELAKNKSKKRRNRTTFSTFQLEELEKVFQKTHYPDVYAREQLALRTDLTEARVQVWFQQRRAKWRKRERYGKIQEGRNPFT
# Chain of HOXC10 (Homo sapiens, UniProt Q9NYD6 254-340) (Q9NYD6 254-340): as the sequence (Q9NYD6 254-340 K271E) above, with E18K counted along it
# Chain of HOXB9 (Homo sapiens, UniProt P17482 171-250, T197M) (P17482 171-250 T197M): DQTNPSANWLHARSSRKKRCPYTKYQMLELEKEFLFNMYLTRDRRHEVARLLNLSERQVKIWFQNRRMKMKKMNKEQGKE
# Chain of ALX4 (Homo sapiens, UniProt Q9H161 200-286, Q225E) (Q9H161 200-286 Q225E): as the sequence (Q9H161 200-286) above, with Q26E counted along it
# Chain of HOXC9 (Homo sapiens, UniProt P31274 178-260, K195R) (P31274 178-260 K195R): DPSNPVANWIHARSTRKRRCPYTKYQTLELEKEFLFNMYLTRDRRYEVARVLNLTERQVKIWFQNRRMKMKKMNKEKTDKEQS
Sequence,binding signal (HOXB9 [1]),binding signal (HOXC9 [2]),binding signal (HOXC10 [3]),binding signal (ALX4 [4]),binding signal (HOXB9 [5]),binding signal (HOXC9 [6]),binding signal (HOXD13 [7]),binding signal (HOXC9 [8]),binding signal (HOXD13 [9]),binding signal (HOXC10 [10]),binding signal (HOXD13 [11]),binding signal (HOXB9 [12]),binding signal (HOXC9 [13]),binding signal (ALX4 [14]),binding signal (MSX2 [15]),binding signal (MSX2 [16]),binding signal (HOXB6),binding signal (ALX3)
AATAAAAT,"10 upbm affinity estimate (log intensity, higher = more binding, comparable within an allelic series)","12.7 upbm affinity estimate (log intensity, higher = more binding, comparable within an allelic series)","12.5 upbm affinity estimate (log intensity, higher = more binding, comparable within an allelic series)","11.1 upbm affinity estimate (log intensity, higher = more binding, comparable within an allelic series)","12.1 upbm affinity estimate (log intensity, higher = more binding, comparable within an allelic series)","12.7 upbm affinity estimate (log intensity, higher = more binding, comparable within an allelic series)","10.8 upbm affinity estimate (log intensity, higher = more binding, comparable within an allelic series)","12.7 upbm affinity estimate (log intensity, higher = more binding, comparable within an allelic series)","11.8 upbm affinity estimate (log intensity, higher = more binding, comparable within an allelic series)","12 upbm affinity estimate (log intensity, higher = more binding, comparable within an allelic series)","11.8 upbm affinity estimate (log intensity, higher = more binding, comparable within an allelic series)","11.7 upbm affinity estimate (log intensity, higher = more binding, comparable within an allelic series)","11.5 upbm affinity estimate (log intensity, higher = more binding, comparable within an allelic series)",,,,,
GTCGTAAA,"9.95 upbm affinity estimate (log intensity, higher = more binding, comparable within an allelic series)","13.1 upbm affinity estimate (log intensity, higher = more binding, comparable within an allelic series)","13.2 upbm affinity estimate (log intensity, higher = more binding, comparable within an allelic series)",,"12.6 upbm affinity estimate (log intensity, higher = more binding, comparable within an allelic series)","13.3 upbm affinity estimate (log intensity, higher = more binding, comparable within an allelic series)","10.9 upbm affinity estimate (log intensity, higher = more binding, comparable within an allelic series)","13 upbm affinity estimate (log intensity, higher = more binding, comparable within an allelic series)","12.3 upbm affinity estimate (log intensity, higher = more binding, comparable within an allelic series)","12.7 upbm affinity estimate (log intensity, higher = more binding, comparable within an allelic series)","11.9 upbm affinity estimate (log intensity, higher = more binding, comparable within an allelic series)","11.9 upbm affinity estimate (log intensity, higher = more binding, comparable within an allelic series)","11 upbm affinity estimate (log intensity, higher = more binding, comparable within an allelic series)",,,,,
CTATAAAA,"9.77 upbm affinity estimate (log intensity, higher = more binding, comparable within an allelic series)","12.8 upbm affinity estimate (log intensity, higher = more binding, comparable within an allelic series)","12.4 upbm affinity estimate (log intensity, higher = more binding, comparable within an allelic series)",,"12.2 upbm affinity estimate (log intensity, higher = more binding, comparable within an allelic series)","12.9 upbm affinity estimate (log intensity, higher = more binding, comparable within an allelic series)","11.1 upbm affinity estimate (log intensity, higher = more binding, comparable within an allelic series)","12.8 upbm affinity estimate (log intensity, higher = more binding, comparable within an allelic series)","12.4 upbm affinity estimate (log intensity, higher = more binding, comparable within an allelic series)","11.7 upbm affinity estimate (log intensity, higher = more binding, comparable within an allelic series)","12.2 upbm affinity estimate (log intensity, higher = more binding, comparable within an allelic series)","11.9 upbm affinity estimate (log intensity, higher = more binding, comparable within an allelic series)","11.4 upbm affinity estimate (log intensity, higher = more binding, comparable within an allelic series)",,,,,
CATAAAAC,"9.89 upbm affinity estimate (log intensity, higher = more binding, comparable within an allelic series)","12.9 upbm affinity estimate (log intensity, higher = more binding, comparable within an allelic series)","12.6 upbm affinity estimate (log intensity, higher = more binding, comparable within an allelic series)",,"12.4 upbm affinity estimate (log intensity, higher = more binding, comparable within an allelic series)","13.1 upbm affinity estimate (log intensity, higher = more binding, comparable within an allelic series)","10.7 upbm affinity estimate (log intensity, higher = more binding, comparable within an allelic series)","13 upbm affinity estimate (log intensity, higher = more binding, comparable within an allelic series)","12 upbm affinity estimate (log intensity, higher = more binding, comparable within an allelic series)","11.9 upbm affinity estimate (log intensity, higher = more binding, comparable within an allelic series)","11.7 upbm affinity estimate (log intensity, higher = more binding, comparable within an allelic series)","12.1 upbm affinity estimate (log intensity, higher = more binding, comparable within an allelic series)","11.3 upbm affinity estimate (log intensity, higher = more binding, comparable within an allelic series)",,,,,
CCTTGCAG,"8.52 upbm affinity estimate (log intensity, higher = more binding, comparable within an allelic series)","9.62 upbm affinity estimate (log intensity, higher = more binding, comparable within an allelic series)",,"8.04 upbm affinity estimate (log intensity, higher = more binding, comparable within an allelic series)","8.41 upbm affinity estimate (log intensity, higher = more binding, comparable within an allelic series)","9.66 upbm affinity estimate (log intensity, higher = more binding, comparable within an allelic series)",,"9.67 upbm affinity estimate (log intensity, higher = more binding, comparable within an allelic series)",,,,"8.42 upbm affinity estimate (log intensity, higher = more binding, comparable within an allelic series)","9.74 upbm affinity estimate (log intensity, higher = more binding, comparable within an allelic series)","7.87 upbm affinity estimate (log intensity, higher = more binding, comparable within an allelic series)",,,,
CTCATAAA,"9.59 upbm affinity estimate (log intensity, higher = more binding, comparable within an allelic series)","12.6 upbm affinity estimate (log intensity, higher = more binding, comparable within an allelic series)","12.4 upbm affinity estimate (log intensity, higher = more binding, comparable within an allelic series)",,"11.9 upbm affinity estimate (log intensity, higher = more binding, comparable within an allelic series)","12.8 upbm affinity estimate (log intensity, higher = more binding, comparable within an allelic series)","11.2 upbm affinity estimate (log intensity, higher = more binding, comparable within an allelic series)","12.6 upbm affinity estimate (log intensity, higher = more binding, comparable within an allelic series)","12.5 upbm affinity estimate (log intensity, higher = more binding, comparable within an allelic series)","11.8 upbm affinity estimate (log intensity, higher = more binding, comparable within an allelic series)","12.2 upbm affinity estimate (log intensity, higher = more binding, comparable within an allelic series)","11.5 upbm affinity estimate (log intensity, higher = more binding, comparable within an allelic series)","11.1 upbm affinity estimate (log intensity, higher = more binding, comparable within an allelic series)",,,,,
ACATAAAA,"9.85 upbm affinity estimate (log intensity, higher = more binding, comparable within an allelic series)","12.8 upbm affinity estimate (log intensity, higher = more binding, comparable within an allelic series)","12.5 upbm affinity estimate (log intensity, higher = more binding, comparable within an allelic series)",,"12.3 upbm affinity estimate (log intensity, higher = more binding, comparable within an allelic series)","13 upbm affinity estimate (log intensity, higher = more binding, comparable within an allelic series)",,"12.9 upbm affinity estimate (log intensity, higher = more binding, comparable within an allelic series)",,"12 upbm affinity estimate (log intensity, higher = more binding, comparable within an allelic series)",,"12 upbm affinity estimate (log intensity, higher = more binding, comparable within an allelic series)","11.3 upbm affinity estimate (log intensity, higher = more binding, comparable within an allelic series)",,"11.3 upbm affinity estimate (log intensity, higher = more binding, comparable within an allelic series)","11.1 upbm affinity estimate (log intensity, higher = more binding, comparable within an allelic series)",,
TCGTAAAA,"9.97 upbm affinity estimate (log intensity, higher = more binding, comparable within an allelic series)","13.1 upbm affinity estimate (log intensity, higher = more binding, comparable within an allelic series)","12.8 upbm affinity estimate (log intensity, higher = more binding, comparable within an allelic series)",,"12.6 upbm affinity estimate (log intensity, higher = more binding, comparable within an allelic series)","13.2 upbm affinity estimate (log intensity, higher = more binding, comparable within an allelic series)","11.1 upbm affinity estimate (log intensity, higher = more binding, comparable within an allelic series)","13 upbm affinity estimate (log intensity, higher = more binding, comparable within an allelic series)","12.3 upbm affinity estimate (log intensity, higher = more binding, comparable within an allelic series)","12.3 upbm affinity estimate (log intensity, higher = more binding, comparable within an allelic series)","12.2 upbm affinity estimate (log intensity, higher = more binding, comparable within an allelic series)","12 upbm affinity estimate (log intensity, higher = more binding, comparable within an allelic series)","11.3 upbm affinity estimate (log intensity, higher = more binding, comparable within an allelic series)",,,,,
ATAATAAT,"9.97 upbm affinity estimate (log intensity, higher = more binding, comparable within an allelic series)","12.6 upbm affinity estimate (log intensity, higher = more binding, comparable within an allelic series)",,,,,,,,,,,,,,,"10 upbm affinity estimate (log intensity, higher = more binding, comparable within an allelic series)","8.6 upbm affinity estimate (log intensity, higher = more binding, comparable within an allelic series)"
TAATAAAA,"10.1 upbm affinity estimate (log intensity, higher = more binding, comparable within an allelic series)","13.2 upbm affinity estimate (log intensity, higher = more binding, comparable within an allelic series)","13 upbm affinity estimate (log intensity, higher = more binding, comparable within an allelic series)","11.8 upbm affinity estimate (log intensity, higher = more binding, comparable within an allelic series)","12.6 upbm affinity estimate (log intensity, higher = more binding, comparable within an allelic series)","13.2 upbm affinity estimate (log intensity, higher = more binding, comparable within an allelic series)","11.1 upbm affinity estimate (log intensity, higher = more binding, comparable within an allelic series)","13.1 upbm affinity estimate (log intensity, higher = more binding, comparable within an allelic series)","12.1 upbm affinity estimate (log intensity, higher = more binding, comparable within an allelic series)","12.5 upbm affinity estimate (log intensity, higher = more binding, comparable within an allelic series)","12.1 upbm affinity estimate (log intensity, higher = more binding, comparable within an allelic series)","12.2 upbm affinity estimate (log intensity, higher = more binding, comparable within an allelic series)","11.7 upbm affinity estimate (log intensity, higher = more binding, comparable within an allelic series)",,,,,
GTCGTTAA,"10 upbm affinity estimate (log intensity, higher = more binding, comparable within an allelic series)","12.6 upbm affinity estimate (log intensity, higher = more binding, comparable within an allelic series)","12.5 upbm affinity estimate (log intensity, higher = more binding, comparable within an allelic series)",,"11.8 upbm affinity estimate (log intensity, higher = more binding, comparable within an allelic series)","12.8 upbm affinity estimate (log intensity, higher = more binding, comparable within an allelic series)",,"12.6 upbm affinity estimate (log intensity, higher = more binding, comparable within an allelic series)",,"12.4 upbm affinity estimate (log intensity, higher = more binding, comparable within an allelic series)",,"11.3 upbm affinity estimate (log intensity, higher = more binding, comparable within an allelic series)","10.6 upbm affinity estimate (log intensity, higher = more binding, comparable within an allelic series)",,,,,
CTAATAAA,"9.76 upbm affinity estimate (log intensity, higher = more binding, comparable within an allelic series)","12.5 upbm affinity estimate (log intensity, higher = more binding, comparable within an allelic series)","12.5 upbm affinity estimate (log intensity, higher = more binding, comparable within an allelic series)",,"11.9 upbm affinity estimate (log intensity, higher = more binding, comparable within an allelic series)","12.7 upbm affinity estimate (log intensity, higher = more binding, comparable within an allelic series)","11.2 upbm affinity estimate (log intensity, higher = more binding, comparable within an allelic series)","12.6 upbm affinity estimate (log intensity, higher = more binding, comparable within an allelic series)","12.3 upbm affinity estimate (log intensity, higher = more binding, comparable within an allelic series)","11.9 upbm affinity estimate (log intensity, higher = more binding, comparable within an allelic series)","12.1 upbm affinity estimate (log intensity, higher = more binding, comparable within an allelic series)","11.6 upbm affinity estimate (log intensity, higher = more binding, comparable within an allelic series)","11.1 upbm affinity estimate (log intensity, higher = more binding, comparable within an allelic series)",,,,,
